SMILES strings stand for the structures. Among all 300,000 compounds or so, about 3,600 (1.2%) were called active. Cut-off read from the data, not from the text of the source: active = activation above about 30% (passing the limit was not always enough); inconclusive = no clear call, values can overlap the other calls. This excerpt belongs to a sample that is enriched for actives.

The assay is described as follows: Wnt/beta-catenin pathway activators, primary screen, cell-based, plate reader, single point (AID 743398).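 Note: 0% = neutral control wells and 100% = positive control wells.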 The conditions noted are these: Wnt/beta-catenin reporter cell assay, activator, at 9.35 µM, active compounds read high.
With `Cc1ccc2nc(CN(C)C(=O)[C@@H](Cc3ccccc3)NC(=O)[C@H]3O[C@@H](n4ccc(=O)[nH]c4=O)[C@H](O)[C@@H]3O)[nH]c2c1`, the activation is -3.23% (inactive).

For `CC(=O)c1ccc(S(=O)(=O)NCC2CCN(C(=O)C(=O)c3cccs3)CC2)cc1`, the activation is -0.884% (inactive).

With `COc1cc2ccccc2cc1C(=O)Nc1ccccc1C`, the activation was 38.1% (active).

Turning to `CCc1nc2c(OCc3ccccc3)cccn2c1N(C)C(=O)c1ccco1`, the activation is -1.39% (inactive).

Turning to `CCOC(=O)[C@]12CCCC=C1N(CCC1=CCCCC1)C(=O)[C@H](CC(=O)N1CCN(C(=O)c3ccco3)CC1)C2`, the activation is -1.88% (inactive).

On to `Cc1cc(OCc2cc(C(=O)NCc3cc(C(C)C)no3)no2)cc(C)c1Cl`, for which the activation was 40.5% (active).

As for `Cc1ccc2c(N)c(C(=O)c3ccccc3)sc2n1`, the activation was 22.1% (inactive).

For `O=C(CSc1nc2ccc([N+](=O)[O-])cc2[nH]1)c1ccc(Cl)cc1`, the activation is -2.13% (inactive).

Turning to `Cc1ccccc1C(=O)N[C@H](C(=O)N1CCC[C@H]1C(=O)NCc1ccccc1)C(C)C`, the activation was -3.2% (inactive).

As to `Cc1ccc(Nc2ncnc3c2cnn3C)c(C)c1`, the activation is 0.858% (inactive).

Take `COc1ccc(C2=NN(C(=O)c3cccnc3)C(c3ccccc3)C2)cc1` (stereo unspecified): the activation was 1.72% (inactive).

For the compound `CCOC(=O)C1=C(CC)Nc2ccccc2N=C1N`, the activation was 38.3% (active).

As for `CCCCNC(=O)C[C@@H]1C[C@@]2(C(=O)OCC)CCC=C2N(Cc2cccc3ccccc23)C1=O`, the activation was -1.83% (inactive).

Consider `COc1ccc(OC)c(C(O)c2nc3ccccc3n2C)c1` (stereo unspecified), for which the activation is -0.171% (inactive).

As to `O=C(NCCOc1ccccc1)c1ccccc1F`, the activation is 2.79% (inactive).

`O=C(c1ccc(N2CCOCC2)c([N+](=O)[O-])c1)N1CCN(S(=O)(=O)c2cccs2)CC1`: the activation was 42% (active).

Take `Cc1ccc(NC(=O)c2sccc2C)cc1[N+](=O)[O-]`: the activation is 44.6% (active).

Regarding `Cc1ccc(N)cc1CN1CCN(c2ncc(Cc3ccccc3)cn2)CC1`, the activation is -1.28% (inactive).

On to `CC(C)c1ccc(S(=O)(=O)N2CCN(C(=O)c3ccc(N4CCCC4)c([N+](=O)[O-])c3)CC2)cc1`, for which the activation is -1.38% (inactive).

As to `CC1(C(=O)Nc2cccnc2)Cc2c(-c3ccccc3)ccnc2O1` (stereo unspecified), the activation is -1.45% (inactive).

`CC(=O)c1cnc(-c2ccccc2)s1`: the activation is 2.94% (inactive).

As to `O=C(O)/C=C/C(=O)Nc1ccc(F)cc1F`, the activation is -1.57% (inactive).

In the case of `O=C1C(Sc2cccc(F)c2)=C[C@@]2(O)CC[C@@H](O)[C@]1(Sc1cccc(F)c1)[C@H]2O`, the activation is -1.51% (inactive).

With `CN(C(=O)COC(=O)c1cc(=O)[nH]c2ccccc12)C1CCCCC1`, the activation is 60.6% (active).

As for `O=C(c1cc(-c2ccccc2O)on1)N1CCCC1`, the activation was 57.5% (active).

As to `Cc1cccc(-c2cnc(C(O)c3ccc4ccccc4c3)[nH]2)c1` (stereo unspecified), the activation is -0.607% (inactive).

For `Nc1nc2c(ncn2[C@@H]2O[C@H](C(=O)N[C@@H](Cc3ccccc3)C(=O)NCc3ccccc3)[C@@H](O)[C@H]2O)c(=O)[nH]1`, the activation was 1.27% (inactive).

Take `COc1cccc(C(NC(C)=O)c2nc(-c3cnc4ccccc4c3)cs2)c1` (stereo unspecified): the activation is -0.125% (inactive).

As to `COc1cccc(CNc2nc(NCc3cccs3)nc3ccsc23)c1`, the activation is -1.69% (inactive).

Regarding `O=C(N/N=C/c1ccco1)c1csc2c1CCCC2`, the activation was 14.7% (inactive).

Consider `Cc1ccc(S(=O)(=O)NCCC(=O)Nc2cccc(S(N)(=O)=O)c2)cc1C`, for which the activation was -1.96% (inactive).

With `C=CCOc1cccc(C2C(C(=O)c3ccc(C)o3)=C(O)C(=O)N2CCN2CCOCC2)c1` (stereo unspecified), the activation was -3.18% (inactive).

`Cc1ccc(Nc2nc(-c3ccc(O)cc3O)cs2)nc1`: the activation is 59.5% (active).

Take `CCOc1ccc(C2C(C#N)=C(N)N(N(C)C)C3=C2C(=O)CCC3)cc1` (stereo unspecified): the activation was 6.29% (inactive).

Regarding `CC1(C(=O)Nc2cccc3c2CCCC3)CCN1C(=O)C1(c2ccccc2)CC1` (stereo unspecified), the activation was -1.58% (inactive).

For the compound `COc1ccc(-c2csc(Nc3cccc(C)n3)n2)cc1OC`, the activation is 50% (active).

Turning to `Cc1cccc2cc3c(N)c(C(=O)N4CCCc5ccccc54)sc3nc12`, the activation is -13.9% (inactive).

For the compound `Cn1c(-c2ccc(F)cc2)cc2onc(-c3ccccc3Cl)c2c1=O`, the activation is 53.3% (active).

With `CC(C)CCNC(=O)c1[nH]c(C(F)(F)F)nc1-c1ccccc1`, the activation is -0.284% (inactive).

As for `O=C(Cc1ccc([N+](=O)[O-])cc1)NCCS(=O)(=O)N1CCN(c2ccccc2)CC1`, the activation is -2.6% (inactive).

As for `O=C(NCc1ccccc1)[C@@H]1CCCN1C(=O)[C@@H](NS(=O)(=O)c1ccc(F)cc1F)C1CCCCC1`, the activation is -0.246% (inactive).

For `O=C(Nc1ccc2c(c1)OCCO2)C1CCCN(c2ncccn2)C1` (stereo unspecified), the activation is 45.5% (active).

Consider `CCOC(=O)[C@]12CCCC=C1N(CCC1=CCCCC1)C(=O)[C@H](CC(=O)NCCCOC)C2`, for which the activation was -3.04% (inactive).

As to `COc1cccc(NC(=O)Nc2ccc(F)cc2)c1`, the activation is 4.29% (inactive).

Regarding `O=C(NC(=O)N1CCSCC1)c1c(Cl)cccc1Cl`, the activation is 31.3% (active).

`C#CCN([C@@H](C)C(=O)OCC)S(=O)(=O)c1ccc(Br)cc1F`: the activation is -2.08% (inactive).

Consider `CCOC(=O)C=Cc1ccc(C(=O)OCC)[nH]1`, for which the activation is -4.57% (inactive).

On to `O=C(CSc1cccc[n+]1[O-])c1ccc(-c2ccccc2)cc1`, for which the activation is 10.1% (inactive).

In the case of `O=C(O)c1cc(S(=O)(=O)N(Cc2ccccc2)c2ccccc2)ccc1Cl`, the activation was 1.67% (inactive).

For `CC1=C(C(=O)N2CCOCC2)CC(CC(=O)NCC2CCCCC2)C(=O)N1Cc1ccc(F)cc1` (stereo unspecified), the activation is -1.2% (inactive).

In the case of `COC(=O)c1c(-c2ccc(OC)cc2)c2c(c3c4ccccc4n(S(=O)(=O)c4ccc(C)cc4)c13)C(=O)N(C)C2`, the activation was -6.59% (inactive).

As to `CC1(C)CC(=O)C=C(c2ccc(COC(=O)c3cc(F)cc(F)c3)cc2)C1=O`, the activation was 0.449% (inactive).

With `COc1ccccc1C(=O)N1O[C@]23C=C[C@]14C[C@@H](O)CC[C@]4(C)C2CC[C@]1(C)[C@@H]([C@H](C)/C=C/[C@H](C)C(C)C)CC[C@H]13` (stereo partly specified), the activation was -2.64% (inactive).

For `CC(O)(c1cccc(F)c1)c1nc(-c2ccc3c(c2)OCO3)cs1` (stereo unspecified), the activation is -1.63% (inactive).

On to `Cc1ccc2nc(-c3ccc(CN4CCC(n5cc(-c6ccccc6)[nH]c5=O)CC4)cc3)c(-c3ccccc3)nc2c1`, for which the activation is -0.633% (inactive).

Consider `COC(=O)C(C)Oc1ccc2c(c1)O/C(=C\c1cccc(Br)c1)C2=O` (stereo unspecified), for which the activation was -0.1% (inactive).

For `CCCc1cc(C(=O)Nc2ccc(Cl)cn2)cs1`, the activation is 39.5% (active).

With `O=C(c1ccc(CS(=O)Cc2ccccc2Cl)o1)N1CCN(c2ccccc2)CC1` (stereo unspecified), the activation is -4.44% (inactive).

Turning to `COC(=O)c1ccc(-n2cnc3ccccc32)nc1`, the activation was 41.6% (active).

In the case of `CCCCCc1c(Cc2ccccc2)ncn1CCc1ccccc1OC`, the activation is -9.51% (inactive).

For `COC(=O)c1ccc2nc(-c3ccc(Cl)cc3)c(Cc3cccc(F)c3)n2c1`, the activation is 11.3% (inactive).

As for `O=[N+]([O-])c1ccc(CN2CC(N3CCC(c4ccccc4)CC3)CS2(=O)=O)cc1` (stereo unspecified), the activation is -1.72% (inactive).

With `CCc1nc2c(OCc3ccc(Cl)cc3Cl)cccn2c1N(C)C(=O)C(C)C`, the activation is -1.94% (inactive).

As to `CCN1C(=O)[C@@H]2[C@@H]3CN(S(=O)(=O)c4ccccc4C)[C@@H](c4ccc(Cl)cc4)[C@@H]3C(=O)C[C@@H]2C1=O`, the activation is -1.76% (inactive).

Regarding `O=C(NCc1cccc(C(F)(F)F)c1)c1ccc2sc(COCCO)nc2c1`, the activation is 0.012% (inactive).

In the case of `CN1CCCc2nc(-c3ccccc3)ccc21`, the activation was 28.7% (inactive).

As for `CCOC(=O)[C@H]1Nc2ccc(Cl)cc2[C@@H]2[C@H]1C1CC(c3ccccc31)N2C(=O)OCc1ccccc1` (stereo partly specified), the activation was -1.09% (inactive).

On to `COc1cc(Cl)ccc1OCc1cc(C(=O)N2CC[C@@H]3CCCC[C@H]3C2)no1`, for which the activation was 18.3% (inactive).

With `COC(=O)C1=C(C)N(Cc2cccc(C(F)(F)F)c2)C(=NCc2ccccc2)NC1c1ccc(Cl)cc1` (stereo unspecified), the activation was -31.1% (inactive).

`COc1cccc(OCC(=O)NCCS(=O)(=O)N2CCN(c3ccccc3)CC2)c1`: the activation is -0.863% (inactive).

For `Cc1cccnc1CC(C)NC(=O)c1cc(COc2cncc(Cl)c2)on1` (stereo unspecified), the activation was 7.75% (inactive).

As to `Cc1cccc(C)c1NC(=O)CNC(=O)c1ccc2c(c1)OCCO2`, the activation was 13.2% (inactive).

With `COc1ccc(C(=O)NCc2ccc(Cl)cc2)cc1S(=O)(=O)N1CCCC1`, the activation is -0.0405% (inactive).

Take `CC1(C)OC(=O)C2=C(C[C@@H](C3CCCC3)O[C@@H]2c2ccc(Cl)cc2)O1`: the activation was -1.11% (inactive).

`Cc1cc2nc(-c3ccc(F)cc3)c(Cc3ccsc3)n2c(C)c1Br`: the activation is -0.642% (inactive).

On to `Cn1c(-c2ccc(C(=O)c3ccccc3)s2)nc2ccccc21`, for which the activation is 44.9% (active).

Regarding `O=C(CNC(=O)c1ccc(F)cc1)c1ccccc1`, the activation is 12.3% (inactive).

`O=C(NCCC1=CCCCC1)c1ccc(Cl)c([N+](=O)[O-])c1`: the activation is 12.3% (inactive).

As to `Cc1ccc(NC(=O)c2ccco2)cc1`, the activation is -2.54% (inactive).

As for `CCOC(=O)c1c(NC(=S)SC)sc(C(=O)N2CCc3ccccc3C2)c1C`, the activation was -0.956% (inactive).

Take `O=S(=O)([N-]c1nc2ccccc2nc1-[n+]1ccc(Cc2ccccc2)cc1)c1ccc(Br)s1`: the activation was 88.3% (active).

Take `CC(=O)c1ccc2c(c1)OCCOCCOc1ccc(C(C)=O)cc1OCCOCCO2`: the activation was 1.05% (inactive).

Consider `COc1ccc(-c2cc(C(=O)NCCCn3ccnc3)no2)cc1`, for which the activation is 6.05% (inactive).

Turning to `Cc1ccc(NC(=O)Nc2nnc(-c3ccncc3)s2)cc1`, the activation was 0.919% (inactive).

Take `O=C(NCc1cccnc1)c1cccc(-c2cc3ccccc3oc2=O)c1`: the activation is -9.13% (inactive).

On to `N#CCCN(C(=S)Nc1ccc(Cl)c(Cl)c1)C1CCCCC1`, for which the activation is -1.58% (inactive).

For the origin of these results see PubChem BioAssay AID743398 (Broad Institute, 2014).
